# VACV Venus inh: inhibitors of vaccinia virus (Venus reporter). Vaccinia virus Venus reporter expression, fluorescence. Potency, µM (series often up to 36.5 µM), for inactives: at the top dose activity change, negative = inhibition, usual class: inhibitors. actives 0.46% (n = 330,000); calls by dose curve; tested in A549 cells; also: nearly all actives have a fitted effect of over 30% in size
# Pf growth 96h: inhibits malaria parasite growth, 96 h. Potency, µM (top dose mostly 28.7 µM), for inactives: at the highest dose activity change, negative = inhibition, usual class: inhibitors. P. falciparum luciferase reporter growth, 96 h. AID 504834. actives 6.9% (n = 320,000)
#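 Readout is luminescence from an integrated firefly luciferase in P. falciparum. Red cells, 2% hematocrit and 0.05% parasitemia final, were cultured with compound through two parasite generations (96 hours) at 37 C, 5% CO2.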
# Pf growth 48h: P. falciparum growth inhibition at 48 hours (one generation); P. falciparum luciferase growth in erythrocytes, 48 h; Potency, µM (titrated, usually from 28.7 µM), inactives show top-dose activity change, negative = inhibition, actives largely listed as inhibitors; actives 5.9% (n = 310,000)
#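 Compounds are pin-transferred into medium, infected erythrocytes (2% hematocrit, 0.1% parasitemia final) are added, and plates sit one parasite generation at 37 C in 5% CO2. Detection reagent is then added and luminescence measured.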
# AMA1 RON2 block: disrupts binding of P. falciparum AMA1 to RON2 | AlphaScreen AMA1-biotinylated RON2 peptide binding | Potency, µM (top dose mostly 58.2 µM), for the others: at the highest dose activity change, negative = inhibition, actives largely listed as inhibitors | actives 0.2% (n = 360,000) | AID 720542;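 also: 0% = vehicle wells and -100% = peptide control; nearly all actives have a fitted effect of over 45% in size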
#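 AMA1 (3D7) with his tag at 25 nM final met compounds first, then biotinylated RON2 peptide at 25 nM; detection used donor plus acceptor beads, 10 µg/mL apiece, read by AlphaScreen after 30 min at room temperature.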
# VACV mCherry inh: inhibitors of vaccinia virus infection (mCherry reporter signal). Vaccinia virus mCherry reporter infection, fluorescence. Potency, µM (top dose mostly 36.5 µM), inactives show at the highest dose activity change, negative = inhibition, most hits filed as inhibitors. actives 0.63% (n = 310,000). AID 720579; calls by dose curve; tested in A549 cells; also: nearly all actives have a fitted effect of over 35% in size
# An asterisk follows results filed as active; i = inactive; ? = inconclusive; nt = no result given; [ ] = remark or other dose. Most compounds without a hit are left out; they make up all but 8.7% or so of the library. Unless noted, calls follow the shape of the dose curve; as a rule, active = well fitted curve in the direction sought with a large enough effect; inconclusive = small, poorly fitted or top-dose-only effect, or another doubt; inactive = no such curve, though single readings can be large; an effect the other way counts as inactive or inconclusive. Unless noted, % is scaled to controls: 0 for no effect and ±100 for the full control effect; potency is read from the fitted curve at half-maximal effect.
SMILES,VACV Venus inh,Pf growth 96h,Pf growth 48h,AMA1 RON2 block,VACV mCherry inh
CCN(CC)c1ccc(NS(=O)(=O)c2ccc(-c3coc(C)n3)cc2)c(C)c1,-10%,nt,nt,nt,-17%
c1ccc(C2C3=C(Nc4ncnn42)c2ccccc2CCC3)cc1 (stereo unspecified),nt,5.2µM*,-7%,42%,nt
Cc1ccccc1C(=O)Nc1ccc(C(=O)OCc2cc(=O)n3c4c(sc3n2)CCCC4)cc1,-16%,nt,nt,nt,i
COc1ccc(S(=O)(=O)N2CCOCC2)cc1N(C)S(=O)(=O)c1ccc(C)cc1,-7%,30%,-26%,-8%,-15%
CCn1cnc2c1c(=O)n(CC(=O)N1CCc3ccccc31)c(=O)n2Cc1ccccc1,nt,?,nt,2%,nt
COc1ccc(C(=O)NC2CCC(O)CC2)cc1S(=O)(=O)NCc1ccc(Cl)cc1 (stereo unspecified),nt,?,13µM*,-1%,nt
CCc1ccc(CNC(=O)c2ccc(CS(=O)(=O)Cc3cccc(C)c3)o2)cc1,-15%,nt,nt,nt,-9%
COc1cc2nc(SCc3ccc(F)cc3)n(Cc3cccs3)c(=N)c2cc1OC,nt,?,?,7%,nt
COc1cccc(/C=C/C(=O)Nc2ccc3[nH]c(=O)[nH]c3c2)c1,nt,8%,5%,-7%,nt
CC(C)Cc1ccc(CN2CCCC(NC(=O)c3ccoc3)C2)cc1 (stereo unspecified),-24%,64%,10µM*,-19%,-10%
O=C(Cn1c(=O)c2c(ncn2Cc2ccccc2)n(Cc2ccccc2)c1=O)N1CCCC1,-10%,?,?,5%,nt
CCCNC(=O)N1[C@H]2CC[C@@H]1C(C(=O)OC)=C(c1ccc(F)cc1F)C2,-7%,29%,39%,0%,-1%
COc1ccc(Cl)cc1S(=O)(=O)Nc1ccncc1,-3%,0%,0%,-2%,-14%
CN1[C@@H]2CC[C@H]1CC(OC(=O)C1C=Nc3ccccc31)C2 (stereo partly specified),-10%,13µM*,?,35%,-14%
Cc1onc(-c2ccccc2)c1C(=O)OCC(=O)Nc1cccc(Cl)c1,nt,?,12µM*,1%,nt
COc1ccc(CCn2c(N)c(C(=O)NCc3ccco3)c3nc4ccccc4nc32)cc1,-15%,-21%,?,46%,-15%
CCCCCCC[n+]1ccc(-c2cc[n+](CCCCCCC)cc2)cc1,?,0.33µM*,0.41µM*,1%,?
CCSc1nc2c(c(=O)n1CC)SC(C)C2 (stereo unspecified),-13%,38%,-21%,-3%,-18%
CC1Oc2ccccc2OC1C(=O)Nc1ccccn1 (stereo unspecified),-1%,10%,5.9µM*,-5%,-6%
CC(C)C(=O)NC(Nc1cccc([N+](=O)[O-])c1)C(Cl)(Cl)Cl (stereo unspecified),-25%,23%,1.9µM*,2%,-7%
Oc1ccc(C=NNC(=S)Nc2ccc(F)cc2)c(O)c1,?,nt,nt,-1%,?
CCOc1ccc(NC(=O)Cn2nc(CC)n3c(cc4sccc43)c2=O)cc1,-7%,nt,nt,nt,0%
CCOc1ccc(CCNC(=O)c2cc(C)on2)cc1OCC,-17%,?,10µM*,8%,i
Cn1c(=O)c2c(SCC(=O)Nc3ccc(F)cc3F)nc(C3CCCC3)nc2n(C)c1=O,?,nt,nt,nt,-26%
O=C(NCCCn1ccnc1)c1cc2nc(-c3ccc(Br)cc3)cc(C(F)(F)F)n2n1,nt,4.1µM*,?,-6%,nt
SMILES,VACV Venus inh,Pf growth 96h,Pf growth 48h,AMA1 RON2 block,VACV mCherry inh
COC(=O)C1=C(c2ccc(OC)c(OC)c2)C[C@@H]2CC[C@H]1N2C(=O)N1CCC(C)CC1,-13%,?,31%,6%,-1%
CN1C=CC(=CC=C2C=CC(=O)C=C2)C=C1,3%,1.9µM*,4.7µM*,-4%,i
CCN1C(=NCc2cccc(C(F)(F)F)c2)N[C@@H](c2cccc(C(F)(F)F)c2)C(C(=O)OC)=C1C,?,nt,nt,nt,-18%
Cc1noc(C)c1NC(=O)NCCN1CCN(Cc2ccccc2)CC1,-1%,44%,36%,18%,i
Cc1cc(C)c2c(=N)c3ccccc3n(CCCCCCCCn3c4ccccc4c(=N)c4c(C)cc(C)nc43)c2n1,10µM*,nt,nt,?,10µM*
O=C(CCCNS(=O)(=O)c1cccc2nsnc12)NCc1ccccc1,nt,9.3µM*,5%,16%,nt
COc1ccc(C(=O)C2CCCN(Cc3cnc(C)s3)C2)cc1OC (stereo unspecified),-11%,15µM*,4%,6%,-13%
COC(=O)C1CCN(c2nc3ccccc3nc2C(C#N)C(=O)NCCc2ccccc2)CC1 (stereo unspecified),-7%,15µM*,-2%,-3%,nt
COc1ccc(NC(=S)c2ccncc2)cc1,-14%,10µM*,14%,-20%,?
CC(=O)Nc1ccc(S(=O)(=O)NCC2CCCO2)cc1 (stereo unspecified),22%,nt,nt,-3%,10%
Cc1cc(N2CCC(C(N)=O)CC2)nc(-c2ccccc2)n1,-23%,0.74µM*,nt,5%,nt
O=C1/C(=C\c2ccccc2)CN(C(=O)CCN2CCCCC2)C/C1=C/c1ccccc1,11µM*,nt,nt,-1%,13µM*
CCOC(=O)C1CCN(C(c2ccccc2OC)c2c(O)cc(C)n(CCOC)c2=O)CC1 (stereo unspecified),-9%,nt,nt,nt,-13%
CCCCCCCCCCCCCCCC[N+](C)(C)CCN(Cc1ccc(OC)cc1)c1ncccn1,13µM*,1.9µM*,3.7µM*,-1%,?
CCN(CC)c1ccc(C(=C2C=CC(=[N+](CC)CC)C=C2)c2ccccc2)cc1,2µM*,nt,nt,11µM*,?
COc1ccc(C(CNC(=O)c2cccc(NS(=O)(=O)c3ccccc3)c2)N2CCCC2)cc1 (stereo unspecified),nt,nt,nt,-3%,nt
Cc1nn(CCCC(=O)NCCc2ccc(Cl)cc2)c(=O)c2nn(-c3ccccc3)c(C)c12,?,13µM*,-13%,-16%,?
O=[N+]([O-])c1ccc(NC2CCN(Cc3ccccc3)CC2)c2ccncc12,-5%,?,1.7µM*,-1%,0%
C[C@@H](C(=O)Nc1ccc2ccccc2c1)[C@@H]1C[C@@]1(C)[C@@H](NC(=O)c1ccccc1)c1ccccc1,-21%,13µM*,?,4%,-5%
CCC(=O)N1CCCc2cc(S(=O)(=O)CCC(=O)Nc3ccccc3C)ccc21,0%,5.9µM*,-25%,-4%,-9%
O=P1(Oc2ccccc2)CC=C[C@H](COCc2ccccc2)O1 (stereo partly specified),-9%,?,-4%,0%,-4%
CCn1c(=O)c2sccc2n2c(CCCC(=O)N3CCN(c4ccccn4)CC3)nnc12,-16%,?,10µM*,22%,0%
CCOc1ccc(NC(=O)C(CC)n2nc(C)c3c(C)n(-c4ccccc4)nc3c2=O)cc1 (stereo unspecified),-17%,13µM*,?,16%,?
CC1Cc2ccccc2N1C(=O)CCNS(=O)(=O)c1cccc2nsnc12 (stereo unspecified),-10%,2.6µM*,-11%,-6%,nt

# Source: PubChem BioAssay (National Center for Advancing Translational Sciences (NCATS))
